The full list was thinned out, with hits kept by preference.
LmPK inh: inhibitors of Leishmania mexicana pyruvate kinase. Q27686. AID 1721. Potency, µM (doses to about 57.5 µM), inactives show top-dose activity change, negative = inhibition, usual class: inhibitors. purified LmPK, Kinase-Glo ATP luminescence, 1 h. hit rate 0.37% among 290,000; note: potency is the fitted concentration of half-maximal effect; % is set by controls: 0 for no effect and ±100 for the full control effect
Target sequence (Q27686 whole entry, looked up): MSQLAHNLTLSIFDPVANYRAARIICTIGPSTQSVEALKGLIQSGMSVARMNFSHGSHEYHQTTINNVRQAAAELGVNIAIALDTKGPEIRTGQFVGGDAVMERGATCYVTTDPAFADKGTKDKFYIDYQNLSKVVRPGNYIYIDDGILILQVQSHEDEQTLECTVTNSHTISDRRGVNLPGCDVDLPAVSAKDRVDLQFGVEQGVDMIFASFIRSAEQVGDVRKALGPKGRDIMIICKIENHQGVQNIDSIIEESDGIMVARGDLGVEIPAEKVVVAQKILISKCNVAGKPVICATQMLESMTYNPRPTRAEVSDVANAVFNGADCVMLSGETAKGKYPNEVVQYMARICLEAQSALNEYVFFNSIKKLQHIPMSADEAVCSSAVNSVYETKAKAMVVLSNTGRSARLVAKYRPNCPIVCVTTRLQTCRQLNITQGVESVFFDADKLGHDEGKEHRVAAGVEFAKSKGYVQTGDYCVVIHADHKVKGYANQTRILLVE
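Purified LmPK (0.1 nM) converted ADP (0.1 mM) to ATP with PEP (0.5 mM) in imidazole buffer pH 7.2 with KCl and MgCl2, 1 h at room temperature. ATP was read by Kinase-Glo luminescence; data normalized to uninhibited and no-enzyme controls.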
NS1 inh: inhibitors of influenza NS1 protein function; Potency, µM (doses to about 46.1 µM), for the others: at the highest dose activity, positive = more growth; hit rate 0.4% among 270,000; AID 2326; calls by dose curve; note: potency is the fitted concentration of half-maximal effect; actives are rising curves; nearly all actives have a fitted effect of over 50% in size
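Growth recovery, yeast-based: influenza A NS1 expressed in S. cerevisiae causes slow growth, and suppressors are detected by OD600. The parent strain without NS1 is used as positive control.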
SARS PLpro yeast: SARS-CoV PLP inhibition in yeast | S. cerevisiae expressing SARS-CoV PLpro, growth rescue | Potency, µM (series often up to 32.9 µM), without a hit: top-dose activity, positive = growth rescue, actives largely listed as activators | hit rate 0.19% among 330,000 | AID 485353; calls by dose curve; note: potency is the fitted concentration of half-maximal effect; 0% is about no effect; nearly all actives have a fitted effect of over 55% in size
Shiga inhibitor: blocks Shiga toxin action in Vero cells | Vero cells, Shiga toxin protein synthesis inhibition reporter | inhibition, % at 38.7 µM | AID 2315 | hit rate 9.2% among 290,000; in the data active = inhibition mostly above about 28%, no sharp cut-off; inactive = mostly below about 43%; note: 0% is about no effect
Cycloheximide cs: counter-screen hit for Shiga toxin inhibitors, cycloheximide; cell reporter, cycloheximide protein synthesis inhibition counterscreen; max response, %; hit rate 12% among 300,000; AID 2314; in the data active = max response mostly above about 13%, no sharp cut-off; inactive = mostly below about 14%; note: read at 38.3 µM for the half of the compounds with a filed dose; 0% is about no effect
TbPYK inhibitor: T. brucei pyruvate kinase inhibition. hit rate 0.12% among 410,000. AID 624173. Potency, µM (doses to about 76.8 µM), for inactives: at the top dose activity, negative = inhibition, actives largely listed as inhibitors. TbPYK enzyme, Kinase-Glo Plus ATP luminescence, 45 min; note: potency is the fitted concentration of half-maximal effect; % is set by controls: 0 for no effect and ±100 for the full control effect; nearly all actives have a fitted effect of over 50% in size
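Activity of T. brucei pyruvate kinase was followed by Kinase-Glo Plus luminescence after the enzyme reacted 45 min at room temperature with 130 uM ADP (final) and substrate. Test compounds were added before ADP at multiple concentrations.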
Numbers without * were called inactive; [ ] = another dose, or the depositor's remark. Unless noted, calls come from the whole dose curve; as a rule, active = well fitted curve in the direction sought with a large enough effect; inconclusive = small, poorly fitted or top-dose-only effect, or another doubt; inactive = no such curve, though single readings can be large; an effect the other way counts as inactive or inconclusive.

Screening C[C@@H]1CN([C@@H](C)CO)S(=O)(=O)c2ccc(Br)cc2O[C@@H]1CN(C)C(=O)NC1CCCCC1 returned TbPYK inhibitor 2%.
Screening CN(C)c1ccc(C2C=C(c3ccccc3)Nc3nnnn32)cc1 (stereo not drawn) returned TbPYK inhibitor -12%.
Screening CC1(C)C=C(c2ccc(C(=O)O)s2)CC(C)(C)N1 returned LmPK inh -4%, NS1 inh 11%, SARS PLpro yeast 8%, Shiga inhibitor 6, Cycloheximide cs -4 and TbPYK inhibitor 14%.
COc1ccc([N+](=O)[O-])c(O)c1C(C)=O was read as TbPYK inhibitor -5%.
`COc1ccc(C(=O)OCC(=O)N2CCCC2=O)c(OC)c1` gave LmPK inh -9%, NS1 inh 6%, SARS PLpro yeast -2%, Shiga inhibitor 75*, Cycloheximide cs 33* and TbPYK inhibitor 5%.
`CCc1ccccc1NC(=O)C1COc2ccccc2C1` (stereo not drawn) gave TbPYK inhibitor -1%.
Screening CC(=O)NCCNc1ccc([N+](=O)[O-])cn1 returned LmPK inh 2%, NS1 inh 0%, SARS PLpro yeast 3%, Shiga inhibitor -14, Cycloheximide cs -3 and TbPYK inhibitor -9%.
C/C(=N\Nc1cccc2cccnc12)c1ccccc1O was read as LmPK inh -7%, SARS PLpro yeast -3%, Shiga inhibitor 46*, Cycloheximide cs 36* and TbPYK inhibitor -7%.
CC(=O)Nc1ccc(NC(=O)c2ccc(CSc3ccccc3)o2)cc1 was read as LmPK inh 13%, SARS PLpro yeast 1%, Shiga inhibitor 13, Cycloheximide cs 4 and TbPYK inhibitor 4%.
COc1ccc(CN2C(=O)COc3ccccc3C2c2nc3ccccc3[nH]2)cc1 (stereo not drawn) was read as TbPYK inhibitor -7%.
For Cc1ccc(C(=O)O/N=C/c2c(C)nn(C)c2Cl)cc1 the results were LmPK inh 1%, NS1 inh -6%, SARS PLpro yeast -1%, Shiga inhibitor -8, Cycloheximide cs 12 and TbPYK inhibitor 2%.
`CSCCC1COC(c2cccs2)=N1` (stereo not drawn) gave LmPK inh 1%[11.5 µM], SARS PLpro yeast 2%, Shiga inhibitor 65*, Cycloheximide cs 39* and TbPYK inhibitor -7%.
Screening NNC(=O)c1ccc(CSc2cccc3cccnc23)cc1 returned LmPK inh 1%, SARS PLpro yeast -2%, Shiga inhibitor 20, Cycloheximide cs 23* and TbPYK inhibitor 0%.
Screening CCOc1cc(C2NN=C(c3ccc(C)cc3)S2)ccc1O (stereo not drawn) returned LmPK inh 2%, NS1 inh -1%, SARS PLpro yeast -10%, Shiga inhibitor 94*, Cycloheximide cs 30* and TbPYK inhibitor -15%.
For O=c1c2ccccc2sn1-c1cccc(Cl)c1 the results were TbPYK inhibitor 7.1µM*.
Screening Cc1nc2ccc(Cl)cc2n1C returned TbPYK inhibitor -4%.
Screening COC(=O)c1ccc(COc2ccc3c(c2)CCC3)o1 returned LmPK inh -1%, NS1 inh -34%, SARS PLpro yeast -1%, Shiga inhibitor 117*, Cycloheximide cs 54* and TbPYK inhibitor -3%.
Cc1ccc(-n2ncc3c(=O)n(CC#N)cnc32)cc1C was read as LmPK inh -2%, NS1 inh -1%, SARS PLpro yeast -4%, Shiga inhibitor 40, Cycloheximide cs 65* and TbPYK inhibitor 4%.

Assay outcomes (PubChem)
